Shown are actives, neighbours in structure and some others; about 1.1% of the full set was active somewhere.
Pin1 inhibitor – qHTS Assay to Find Inhibitors of Pin1; Pin1 FP peptide displacement, HiFluor488, 10 min; Potency, µM (titrated, usually from 115 µM), for the others: at the top dose activity, negative = inhibition, most hits filed as inhibitors; 0.009% of 390,000 active; AID 504891, 2011; active means well fitted inhibition curve with a large enough effect in the polarisation, with a control signal flat, not every such curve was filed as active; inconclusive means small, poorly fitted or top-dose-only effect, or effect the other way, or a change in a side signal; inactive means no such curve, though single readings can be large or run the other way; the % refers to the polarisation
Target sequence (Q13526 whole entry, looked up): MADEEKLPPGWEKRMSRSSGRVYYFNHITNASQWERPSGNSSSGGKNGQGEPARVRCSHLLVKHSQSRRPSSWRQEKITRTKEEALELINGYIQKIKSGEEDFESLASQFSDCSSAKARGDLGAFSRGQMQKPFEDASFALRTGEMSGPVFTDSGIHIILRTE
GLS inhibitor – qHTS for Inhibitors of Glutaminase (GLS). AID 624170, 2012. Glutaminase kidney isoform, mitochondrial (Homo sapiens), O94925. GLS enzymatic activity, qHTS titration. Potency, µM (highest dose often 45.5 µM), for the others: at the top dose activity change, negative = inhibition, hits mostly inhibitors. 0.21% of 410,000 active
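Enzyme dispensed in phosphate buffer (45 mM, pH 8.2, 0.02% Tween-20), compounds pinned in, then 1 mM L-glutamine solution and the glutamate oxidase–HRP–Amplex Red mix added; fluorescence read immediately and again after 30 min at room temperature.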
Tb PFK inh – qHTS Assay to Find Inhibitors of T. brucei phosphofructokinase; T. brucei PFK, ADP-Glo luminescence; AID 485367, 2010; Potency, µM (doses to about 57.5 µM), for the others: top-dose activity, negative = inhibition, actives largely listed as inhibitors; 0.17% of 330,000 active;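 further: 0% = uninhibited 1x PFK enzyme wells and -100% = no-enzyme wells; nearly all actives have a fitted effect of over 60% in size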
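Luminescent ADP detection (ADP-Glo, two-step: ATP depletion then ADP-to-ATP conversion for luciferase) reported PFK activity after 45 min room-temperature reaction of 1.25 nM enzyme with 0.5 mM F6P and 0.1 mM ATP at pH 8.0.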
VDR inhibitor – Inhibitors of the vitamin D receptor (VDR): qHTS. AID 504847, 2011. Vitamin D3 receptor (Homo sapiens), P11473. 0.93% of 400,000 active. VDR-SRC2-3 peptide fluorescence polarization, 2 h. Potency, µM, inactives show max response, negative = inhibition, hits mostly inhibitors
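The screen uses fluorescence polarization to detect compounds that interfere with recruitment of the SRC2-3 coactivator peptide to VDR; plates are read after 2 h at room temperature.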
Tb PGK inh – qHTS Assay to Find Inhibitors of Phosphoglycerate Kinase; 0.043% of 380,000 active; PGK/GAPDH coupled, Kinase-Glo luminescence, 60 min; Potency, µM (series often up to 57.5 µM), without a hit: top-dose activity change, negative = inhibition, actives largely listed as inhibitors; AID 602233, 2012; Phosphoglycerate kinase, glycosomal (Trypanosoma brucei brucei), P07378; further: nearly all actives have a fitted effect of over 60% in size
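Luminescent ATP detection (Kinase-Glo Plus) follows a 60-minute room-temperature incubation, with wells lacking PGK as controls. Buffer: 100 mM TEA (pH 7.6), 5 mM MgCl2, 0.01% Tween-20. Coupling enzyme GAPDH (100 nM final) supplies unstable 1,3-BPG in-well.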
The depositor's hits bear a star; i = inactive; ? = inconclusive; nt = no result shown; ! = repeats disagree; [ ] = remark or other dose. Unless noted, the call rests on the fitted dose curve; in most records, active means well fitted curve in the direction sought with a large enough effect; inconclusive means small, poorly fitted or top-dose-only effect, or another doubt; inactive means no such curve, though single readings can be large; an effect the other way counts as inactive or inconclusive. Unless noted, on the % scale 0 is the no-effect control and ±100 the full control effect; potency means the concentration at half of the fitted maximal effect.

SMILES | Pin1 inhibitor | GLS inhibitor | Tb PFK inh | VDR inhibitor | Tb PGK inh
Cc1ccc(NC(=O)N(C)C)cc1Cl | nt | nt | nt | 7% | nt
COc1ccccc1N1C(=O)NC(=O)/C(=C/c2ccc3c4c(cccc24)CC3)C1=O | ? | -12% | -4% | 50µM* | -13%
COC[C@]12CN(C=O)C3C4C(OC)C1[C@@]3(C1CC3(O)C(OC)C(O)C4(OC(C)=O)C1C3OC(=O)c1ccccc1)[C@@H](OC)CC2O (stereo not given in full) | nt | nt | nt | -6% | nt
COc1ccc(N2C(=O)NC(=O)/C(=C\c3ccc([N+](=O)[O-])s3)C2=O)cc1 | ? | 13µM* | -12% | 71µM* | -15%
CC12CC(=O)C3C(CCC4CC(=O)C=CC43C)C1CCC2=O (stereo not given) | 0% | 0% | nt | -16% | -9%
O=C1NCN(c2ccccc2)C12CCN(C(c1ccccc1OC(F)(F)F)c1nnnn1-c1ccc3c(c1)OCCO3)CC2 (stereo not given) | nt | 2% | nt | nt | nt
C=CC[C@]1(O)CCC2C3CCC4=CCCCC4C3CCC21C (stereo not given in full) | nt | -2% | nt | -11% | nt
CCN1CC2(OC(=O)c3ccccc3NC(C)=O)CCC(OC)[C@]34C1[C@H](CC23)[C@@]1(O)C[C@H](OC)[C@H]2CC4C1(O)[C@H]2OC (stereo not given in full) | nt | nt | nt | 0% | nt
COc1ccc(N2C(=O)NC(=O)/C(=C/c3ccc([N+](=O)[O-])s3)C2=O)cc1 | ? | -5% | -11% | 40µM* | ?
COc1cc(-c2ccc(N)c(OC)c2)ccc1N | -3% | 16% | 1% | -13% | 2%
O=C1NC(=S)NC(=O)C1=Cc1ccc2c(c1)CCN2CCCCl | nt | 10µM* | -15% | ? | ?
Cc1ccc2[nH]c3c(c2c1)CN(C(=O)CN1C[C@H]2C[C@@H](C1)c1cccc(=O)n1C2)CC3 | ? | 31% | -1% | 0% | i
Cc1ccc(OCCOc2cccc(C=C3C(=O)NC(=O)NC3=O)c2)cc1 | ? | -5% | -1% | 40µM* | 8%
O=C(Oc1ccccc1)N1CCC2(CCN(Cc3nccs3)CC2)CC1 | nt | nt | nt | 8% | nt
O=C1NC(=S)NC(=O)C1C/C=C/c1ccccc1 | -4% | ? | -1% | 79µM* | -7%[11.5 µM]
C=C1Nc2ccccc2C(=O)N1c1ccccc1C | nt | 4% | nt | 2% | nt
CCCCCc1cc(O)c2c(c1)OC(C)(C)C1CC=C(C)CC21 (stereo not given) | nt | 20% | nt | ? | nt
Cc1cc(C)n(-c2ccc(NN=C(C#N)C#N)cc2)n1 | 1% | 13% | -3% | 28µM* | -3%
O=C(Nc1cccc(F)c1)N1CC2(CCNCC2)C1 | nt | nt | nt | 40µM* | nt
CCCC(Cn1cncn1)c1ccc(Cl)cc1Cl (stereo not given) | nt | nt | nt | -10% | nt
C/C(=C\[C@@H](N)C(=O)O)CP(=O)(O)O | nt | nt | nt | -5% | nt
CN(N=O)c1ccc(O)c(O)c1 | nt | nt | nt | 35µM* | nt
Cc1cccc2c3c(ccc12)C1=C(C(=O)C3=O)[C@@H](C)CO1 | nt | nt | nt | 20µM* | nt
CC1CCCCC1NC(=O)CNC(=S)N1CC2CC(C1)c1cccc(=O)n1C2 (stereo not given) | -7% | -2% | 0% | -4% | -7%
Cn1cccc1-c1cccnc1 | nt | nt | nt | 3% | nt
CCCCCC(O)C1C(=O)OC(C)C(O)\C=C/C=C\C=C/C=C\C=C(\C)C(O)C(O)C(O)CC(O)CC(O)CC(O)CC(O)CC1O (stereo not given) | nt | 28µM*! | nt | 2% | nt
COc1ccccc1N1C(=O)NC(=O)/C(=C/c2ccc([N+](=O)[O-])s2)C1=O | nt | -4% | ? | 45µM* | -15%
Fc1cccc(-c2ccc3c(c2)CNCc2cnnn2-3)c1 | nt | 2% | nt | nt | nt

Screens (PubChem)
